According to PubChem BioAssay AID1645859 (Buhrlage Lab, Dana-Farber Cancer Institute and Novartis …, 2021):
The campaign covered roughly 47,000 compounds. About 95 (0.2%) were called active. Cut-off read from the data, not from the text of the source: active = inhibition above about 30%; inactive = the rest. Shown is part of a subset that was picked to be rich in actives.

target: Ubiquitin carboxyl-terminal hydrolase isozyme L1 (Homo sapiens) (UniProt P09936); experiment: inhibitors of human UCHL1 deubiquitinase (AID 1645859); conditions: purified UCHL1, Ub-rhodamine cleavage fluorescence; at 20 µM; hits give high values
Sequence (P09936 whole entry, looked up): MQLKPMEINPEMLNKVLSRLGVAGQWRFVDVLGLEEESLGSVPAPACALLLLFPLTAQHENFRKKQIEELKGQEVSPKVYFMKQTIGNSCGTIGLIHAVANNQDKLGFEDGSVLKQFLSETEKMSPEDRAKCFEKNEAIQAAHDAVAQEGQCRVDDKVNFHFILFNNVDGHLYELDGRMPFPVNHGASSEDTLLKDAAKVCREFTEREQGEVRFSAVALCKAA

inhibition, inactive:
Cc1noc(C2CN(Cc3nccs3)Cc3ccnn3C2)n1 (centres undefined) -2.68%
CCN1CCN(c2ccc(-c3nc(-c4cccc(F)c4)no3)cn2)CC1 -1.45%
CC(C)Cc1ncc(CCCN=C(N)N)[nH]c1=O -8.33%
COCCNC(=O)c1cc(-c2ccn(C3CCCC3)n2)n2ccccc12 -0.227%
Cc1cc(OCc2ccc(Cl)cc2Cl)cc2c1C(=O)CC(C)(C)O2 3.56%
NS(=O)(=O)c1ccc(CCNc2nccn(-c3ccc4c(c3)OCO4)c2=O)cc1 -4.71%
Cc1ccc(CNC(=O)c2cc(=O)nc3sc(N4CCCC(C)C4)nn23)cc1 (centres undefined) 0.655%
COc1ccc(CN=C2NS(=O)(=O)C(c3ccc(F)cc3)=C2C)cc1OC -4.12%
Cc1nn(CCC(=O)Nc2ccccc2F)c(C)c1S(=O)(=O)N1CCOCC1 -2.99%
Cc1nc(-c2cn(C(C)C)c3ncccc23)sc1C(=O)N1CCCC1 1.73%
O=C(C1CCC1)N1CCN2C(=O)c3ccccc3[C@H]2C1 -4.57%
c1ccc2c(c1)NCCC(c1ccc3c(c1)OCO3)N2 (centres undefined) -0.387%
CCc1cnc(N2CCC3(CC2)CC(Oc2cccnc2)C3)nc1 -4.29%
COc1ccccc1C(=O)NCC(c1ccc2c(c1)CCCN2C)N1CCCC1 (centres undefined) -73.4%
CC(=O)c1ccc(S(=O)(=O)Nc2cccc(-c3nc4cccnc4s3)c2C)cc1 0.0973%
O=C(Cn1cnc2cc3c(cc21)OCCO3)NCCc1ccccc1 -0.00331%
Cc1nnc(-c2c(C)[nH]c(C)c2S(=O)(=O)NCc2ccccc2)o1 -1.69%
Cc1nc(NCCO)c2sc3nc4c(cc3c2n1)COC(C)(C)C4 3.92%
O=C1CC2(C(=O)N(Cc3cccc(Cl)c3)c3ccccc32)c2cn[nH]c2N1 (centres undefined) -5.23%
Cc1ccccc1CN1C(=O)N(c2cccc(F)c2)c2ncccc2S1(=O)=O 3.52%
CCCOc1ccnc2c1c(=O)n(CC(=O)NC1CCCC1)c(=O)n2C -3.9%
CC(C)(C)CN1CC[C@H](c2nnc(-c3cccnc3)o2)C1 -3.12%
COc1ccc(C(=O)N2CCCC(c3ccnc(=O)[nH]3)C2)cn1 (centres undefined) -1.26%
Cc1oc(C2CCN(C(=O)NC3CCCC3)CC2)nc1C(=O)N(C)C 1.1%
Cn1c(=O)c2c(-c3ccc(C(C)(C)C)cc3)n(-c3ccccc3Cl)cc2n(C)c1=O 3.67%
CS(=O)(=O)N1CCn2c(nnc2-c2cncc(Br)c2)C1 1.7%
Cc1cc(-c2cncnc2-c2ccc(CNC(=O)Cc3cc(F)ccc3F)cc2)on1 2.52%
Cc1nn(-c2ccc(Cl)cc2)c2c1C(c1cccc(Br)c1)N1C(=N2)N(C)c2c1c(=O)n(C)c(=O)n2C (centres undefined) -0.542%
Cn1c(CCN2CCCC2)nc2cc(NS(=O)(=O)c3ccccc3)ccc21 -2.94%
O=C1CC2(C(=O)Nc3ccccc32)c2cnn(-c3ccccc3Cl)c2N1 (centres undefined) -0.024%
COc1cc(Cl)c(NC(=O)c2cc(-c3ccccn3)n[nH]2)c(OC)c1 8.97%
COc1cc(OC)cc(-c2nnc(NC(=O)c3ccc([N+](=O)[O-])o3)o2)c1 1.67%
Cc1cc(/C=C2/C(=N)N3C=CSC3=NC2=O)c(C)n1-c1ccc(F)cc1 -13%
Cc1ccc(S(=O)(=O)N2CCC(c3nc(C(=O)N(C)C)c(C)o3)CC2)c(C)c1 -3.64%
Cc1sc2ncn(CC(=O)N3c4ccccc4CC3C)c(=O)c2c1C (centres undefined) -2.03%
COc1ccc(N2C(=O)c3ccccc3NC2c2ccc(OCC(N)=O)cc2)cc1 (centres undefined) 3.76%
CCOc1ccccc1-c1nc(-c2nnn(Cc3ccccc3)c2C)no1 7.54%
CCCCCCSc1ncnc2c1sc1nc(-c3ccccc3)c3c(c12)CC(C)(C)OC3 -2.54%
Cc1cnn(CC2CCCN2Cc2nc(-c3ccco3)no2)c1 (centres undefined) -8.36%
Cc1ccc(CN2C[C@H]3C[C@H](C(=O)NC(C)C)[C@@H](C2)O3)o1 2.08%
O=C(NC1CC1)c1cn(-c2cc(-c3nc(C4CC4)no3)ccn2)cn1 2.22%
Cc1ccc(C)c(S(=O)(=O)NCC(c2ccc3c(c2)CCN3C)N2CCCC2)c1 (centres undefined) -2.82%
O=C(Nc1ccc(F)cc1)c1cc(CN2CCOCC2)on1 1.96%
O=C1CN(C(=O)c2ccc(Cl)o2)c2ccccc2N1 -5.13%
COC[C@H]1C[C@@H]2CN(S(=O)(=O)c3ccccc3OC)C(C)[C@H]1N2C (some centres undefined) 0.608%
Cc1nc2ccccc2n(CC(=O)NCc2ccc(OC(C)C)cc2)c1=O -4.18%
CC(C)(C)c1ccc(Oc2ccc(NC(=O)c3ccc4c(c3)CCO4)cn2)cc1 1.03%
O=C1C(O)=C(c2ccc(O)c(O)c2)C(=O)C(O)=C1c1ccccc1 13.7%
Cc1nc2ccccc2n1CC(O)c1ccccc1 (centres undefined) -0.449%
O=C(O)C1CCCN1Cc1c(-c2cccs2)nc2ccccn12 (centres undefined) -7.21%
COc1ccc(C(Nc2ccc(S(=O)(=O)NCC3CCCO3)cc2)C(=O)NCC2CCCO2)cc1 (centres undefined) 1.49%
Cc1cc(-c2noc(-c3cc4ccccc4oc3=O)n2)c2ccccc2n1 -0.979%

inhibition, active:
CC1(C)Cc2c(c(-c3ccco3)nc3sc4c(SCCCc5ccccc5)ncnc4c23)CO1 56.3%
Cc1c(-c2nn3c(-c4ccco4)nnc3s2)cccc1[N+](=O)[O-] 61.3%
